Compound activity from PubChem BioAssay.
Shown is part of a subset that was picked to be rich in hits.
Methyltransferases – Primary Screen for Target Class Profiling of Small Molecule Inhibitors of Methyltransferases; calls only at 40 µM; 25,000 tested, 3.9% active; purified enzyme, MTase-Glo SAH luminescence; hits give low values; AID 1745853, 2022; call rule not given here
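Each enzyme was reacted with SAM and its substrate, with compounds tested once at 40 uM; SAH formed was read by MTase-Glo luminescence.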
The depositor's hits bear a star; i = inactive; + = active, no number; ! = repeats disagree. On the % scale 0 is the no-effect control and ±100 the full control effect.

SMILES	Methyltransferases
COc1ccc(OC)c2c1cc1n2CC(C)(C(=O)NC2CCCCCC2)N(Cc2cccnc2)C1=O (centres undefined)	i
CCCn1c(=O)c2ccccc2n2c(=O)n(CC(=O)Nc3ccccc3OC)nc12	i
CC1CC(=O)C2=C(O1)OC1(C)CCC3C(C)(C)C=CC(=O)C3(C)C1C2 (centres undefined)	+
C=C1C(=O)O[C@@H]2CC(C)=C([C@@H](C)CCCO)[C@@H](OC(=O)C(C)C)[C@H]12	+
CN(C)C/C=C/C(=O)Nc1cc2c(Nc3ccc(F)c(Cl)c3)ncnc2cc1O[C@H]1CCOC1	+
CCCn1c(=O)c2ccc(Cl)cc2n2c(=O)n(CC(=O)Nc3cccc(Cl)c3)nc12	i
C[C@@H](Oc1cc(-n2cnc3ccc(OC4CCN(C)CC4)cc32)sc1C(N)=O)c1ccccc1C(F)(F)F	+
Cc1ccc(NC(=O)Cn2c(=O)oc3cc(S(=O)(=O)N4CCCC4)ccc32)c(Br)c1	i
CCc1cc2c(cc3n2CC(C(=O)NC2CCCCCC2)(c2ccccc2)N(Cc2cccc(F)c2)C3=O)s1 (centres undefined)	i
COc1ccc(N2C(=O)c3cc4ccc(OC)cc4n3CC2(C)C(=O)NC2CCCCC2)c(OC)c1 (centres undefined)	i
CC(C)OCCCNc1nc2c(-c3ccc(Cl)cc3)nnn2c2ccccc12	i
CC1(C(=O)NCc2ccccc2)Cn2c(cc3ccccc32)C(=O)N1CCC1=CCCCC1 (centres undefined)	i
C=C1C(=O)OC2C1CCC(=C)C1CC(OC(C)=O)C(=C)C12 (centres undefined)	+
O=C(Nc1ccc2c(c1)OCCO2)N1CC(c2nc(CCOCC3CC3)no2)C1	i
C[C@@H]1C[C@H](C)CN(CCC(=O)Nc2ccc(Br)cc2)C1	i
COc1cc([C@H]2c3cc(O)c(OC)cc3C[C@@H](CO[C@@H]3O[C@H](CO)[C@@H](O)[C@H](O)[C@H]3O)[C@@H]2CO)ccc1O	i
COc1ccc2cc3n(c2c1)CC(C)(C(=O)NC1CCCC1)N(Cc1ccccc1C)C3=O (centres undefined)	i
COc1ccc(CNC(=O)CCc2nnc3n(CCC(C)C)c(=O)c4ccccc4n23)cc1	i
O=C(Cc1ccccc1)OC[C@H]1O[C@H](O[C@H]2O[C@H](CO)[C@@H](O)[C@H](O)[C@H]2O)[C@H](O)[C@@H](O)[C@@H]1O	i
CCCCNC(=O)c1ccc2c(=O)nc3c(-c4ccccc4F)n[nH]n3c2c1	i
COc1ccc(/C=C/C(=O)Nc2ccccc2C(=O)O)cc1OC	i
COc1cccc(C(=O)Cn2nc3n(Cc4ccc(F)cc4)c(=O)c4ccccc4n3c2=O)c1	i
CC(C)COC(=O)c1ccc2c(c1)C1C=CCC1C(c1ccc(Cl)cc1)N2 (centres undefined)	i
CC(C)Cn1c(=O)c2ccccc2n2c(CCC(=O)NCCCOC(C)C)nnc12	i
CCOCCCN1C(=O)c2cc3c(OC)ccc(OC)c3n2CC1(C)C(=O)NC1CCCCC1 (centres undefined)	i
SMILES	Methyltransferases
COc1ccc(CC(NC(C)=O)C(=O)O)cc1 (centres undefined)	+
CC(C)CNC(=O)c1ccc2c(=O)n(Cc3ccccc3)c3nn(Cc4cccc(Cl)c4)c(=O)n3c2c1	i
CCc1cccc(NC(=O)Cn2nc3n(C)c(=O)c4ccc(C(=O)NC5CCCC5)cc4n3c2=O)c1	i
CC(C)(Sc1ccc(CCN(CCCCC2CCCCC2)C(=O)NC2CCCCC2)cc1)C(=O)O	+!
COc1ccc(Nc2nc3c(S(=O)(=O)c4ccc(C)cc4)nnn3c3ccccc23)cc1	i
Cc1ccccc1CN1C(=O)c2cc3sccc3n2CC1(C)C(=O)NC1CCCCCC1 (centres undefined)	i
CCC(C(=O)N1CCOCC1)n1ccc2cc(S(=O)(=O)N3CCCCC3)ccc21 (centres undefined)	i
CC(C)OCCCn1c(=O)c2ccccc2n2c(SCC(=O)Nc3ccccc3F)nnc12	i
CCOc1ccc(CNC(=O)c2cc3n(n2)CC(C)(C(=O)NCCC(C)C)N(C)C3=O)cc1OC (centres undefined)	i
CCC(C)NC(=O)c1ccc2c(=O)n(C(C)C)c3nn(CC(=O)c4ccc(Cl)cc4)c(=O)n3c2c1 (centres undefined)	i
CCOc1ccc(NC(=O)N2CCn3c(C)ccc3C2C(C)C)cc1 (centres undefined)	i
Cc1ccccc1CSc1nnc2n(CCC(C)C)c(=O)c3ccccc3n12	i
CC(C)n1nc(-c2ccc3oc(N)nc3c2)c2c(N)ncnc21	i
Nc1ncnc2c1c(-c1cccc(OCc3ccccc3)c1)cn2C1CC(CN2CCC2)C1 (centres undefined)	+
CCOC(=O)c1cc2n(n1)CC(C)(C(=O)NCCC(C)C)N(c1ccccc1CC)C2=O (centres undefined)	i
COc1cc(OC)c(N2C(=O)CSc3c(c4ccccc4n3C)C2C(=O)NCc2ccccc2)cc1Cl (centres undefined)	i
CCOCCCNC(=O)C1c2c(n(C)c3ccccc23)SCC(=O)N1c1ccccc1CC (centres undefined)	i
COc1ccc(OC)c(S(=O)(=O)N2CCN(S(=O)(=O)c3cc(OC)ccc3OC)CC2)c1	i
CCCN1C(=O)c2cc(C(=O)NCc3ccc(OC)cc3OC)nn2CC1(C)C(=O)NC1CCCC1 (centres undefined)	i
CCCn1c(=O)c2ccccc2n2c(SCc3cc(C)ccc3C)nnc12	i
O=c1c2ccccc2n2c(-c3cccc(Cl)c3)nnc2n1CCc1ccccc1	i
COC(=O)C1=COC(OC2OC(CO)C(O)C(O)C2O)C2C(C)C(OC(C)=O)C(OC(=O)c3ccccc3)C12 (centres undefined)	i
CC(C)OCCCNC(=O)CCc1nnc2n(Cc3ccc(F)cc3)c(=O)c3ccccc3n12	i
COc1ccc(CNC(=O)c2cc3n(n2)CC(C)(C(=O)NC2CCCC2)N(C)C3=O)cc1OC (centres undefined)	i
CCC(C)NC(=O)c1ccc2c(=O)n(CC(C)C)c3nn(Cc4c(F)cccc4Cl)c(=O)n3c2c1 (centres undefined)	i
COc1ccc(-c2cc3n(n2)CC(C)(C(=O)NCc2ccccc2)N(c2ccc(C(C)C)cc2)C3=O)cc1 (centres undefined)	i
COCCCNC(=O)c1cc2n(n1)CC(C)(C(=O)NC1CCCCCC1)N(C)C2=O (centres undefined)	i
CCCn1c(=O)c2ccc(C(=O)NC(C)C)cc2n2c(=O)n(CC(=O)Nc3cccc(Cl)c3)nc12	i
CCc1nc(C(N)=O)c(Nc2ccc(N3CCC(N4CCN(C)CC4)CC3)c(OC)c2)nc1NC1CCOCC1	+
Fc1ccc(C(OCCCc2cnc[nH]2)c2ccc(F)cc2)cc1	+
